This passage reports inhibition results from PubChem BioAssay.

Assay [1] deals with PEG-3 (UniProt Q6IN02). The assay can be described thus: Peg3 promoter luciferase inhibitors, potency, dose response, cell-based, HeLa, CREF/GAPDH counter-screen panel (AID 624167). The settings on record: CREF/GAPDH counter-screens; HeLa PEG-Prom luciferase reporter, overnight, run 1, dose range 1, at 100 µM (top of the series) unless noted. (Counterscreens check selectivity or assay interference.)

For assay [2], the target named is PEG-3 (UniProt Q6IN02). The description is as above. The settings on record: CREF/GAPDH counter-screens; HeLa PEG-Prom luciferase reporter, overnight, run 2, dose range 1, at 100 µM (top of the series) unless noted.

Sequence of PEG-3 (Q6IN02 whole entry, looked up): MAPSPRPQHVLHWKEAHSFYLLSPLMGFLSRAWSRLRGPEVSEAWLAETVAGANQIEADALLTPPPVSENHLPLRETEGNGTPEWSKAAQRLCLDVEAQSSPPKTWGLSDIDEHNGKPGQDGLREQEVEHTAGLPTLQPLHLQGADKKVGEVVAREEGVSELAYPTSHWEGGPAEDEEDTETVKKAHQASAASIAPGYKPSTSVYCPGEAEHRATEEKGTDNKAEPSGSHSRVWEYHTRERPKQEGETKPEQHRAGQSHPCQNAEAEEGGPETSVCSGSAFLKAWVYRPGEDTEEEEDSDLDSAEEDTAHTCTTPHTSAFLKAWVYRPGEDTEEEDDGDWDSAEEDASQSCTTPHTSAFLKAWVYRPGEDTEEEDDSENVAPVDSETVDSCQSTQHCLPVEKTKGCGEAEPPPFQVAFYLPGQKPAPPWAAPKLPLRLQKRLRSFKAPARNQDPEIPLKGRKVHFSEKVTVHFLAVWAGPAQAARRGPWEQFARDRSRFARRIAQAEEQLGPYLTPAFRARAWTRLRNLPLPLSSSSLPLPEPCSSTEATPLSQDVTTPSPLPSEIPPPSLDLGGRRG

On to `CN(C)CC1CCC/C(=C\c2ccc(OC(=O)/C=C/c3ccccc3)cc2)C1=O` (stereo not drawn), for which the inhibition (commonly the drop in the measured response relative to a control, in per cent) with PEG-3 [1] was 97.5%; with PEG-3 [2], 102%.

In the case of `O=C(C(=O)N(Cc1ccccc1)Cc1ccccc1)c1c(-c2ccccc2)[nH]c2ccccc12`, the inhibition amounted to 20.8% with PEG-3 [1] and 46.6% in the assay with PEG-3 [2].

`CC(C)n1nc(C(=O)Oc2cc(Cl)ccc2Cl)c2ccccc2c1=O`: the inhibition with PEG-3 [1] came to 98.6%; with PEG-3 [2], 97.5%.

Consider `O=C(C[C@H]1C[C@H](C(=O)N2CCCCC2)[C@@]2(CCc3ccccc3)c3[nH]c4ccc(Cl)cc4c3CCN2C1=O)NCCc1ccccn1`, for which the inhibition came out at 94% with PEG-3 [1] and 93.1% with PEG-3 [2].

For `COc1ccc(CCNC(=O)C(=O)NCC2CCCN2S(=O)(=O)c2ccccc2)cc1OC` (stereo not drawn), the results for the inhibition with PEG-3 [1] and with PEG-3 [2] were 97.2% and 81.7%, respectively.

On to `O=C(Nc1ccc(CN2CCCCC2)cc1)Nc1ccc(Br)cc1Cl`, for which the results for the inhibition in the assay with PEG-3 [1] and in the assay with PEG-3 [2] were 99% and 101%, respectively.

As to `COc1ccccc1CN(C)C(=O)c1cc(-c2cc(OC)c(OC)c(OC)c2)nc2ccccc12`, the inhibition was found to be 83.8% with PEG-3 [1] and 84.7% with PEG-3 [2].

On to `CCN1CCN(c2ncc(C(=O)Nc3cc(Cl)ccc3OC)c3ccccc23)CC1`, for which the inhibition came to 100% with PEG-3 [1] and 98.7% with PEG-3 [2].

For the compound `NCCc1c(-c2ccccc2)n(-c2ccccc2)c2ccccc12`, the results for the inhibition with PEG-3 [1] and with PEG-3 [2] were 97.5% and 102%, respectively.

As to `O=C1CSC(=S)N1Cc1cccnc1`, the inhibition amounted to 96.9% with PEG-3 [1] and 101% with PEG-3 [2].

Turning to `CC(=O)Nc1ccc(S(=O)(=O)N(Cc2ccco2)Cc2cc3ccccc3[nH]c2=O)cc1`, the inhibition came out at 91.7% in the assay with PEG-3 [1] and 71.7% with PEG-3 [2].

As for `COC(=O)c1ccccc1-c1ccc(/C=N/Nc2nc(N3CCCC3)nc(N3CCCC3)n2)o1`, the inhibition with PEG-3 [1] worked out at 100%; with PEG-3 [2], 102%.

As to `CCCn1c(=N)n(CC(=O)c2ccc(Cl)cc2)c2ccccc21`, the values for the inhibition with PEG-3 [1] and in the assay with PEG-3 [2] were 101% and 100%, respectively.

As to `CCC(C)NCCOCCOc1ccc(Cl)c2ccccc12` (stereo not drawn), the results for the inhibition with PEG-3 [1] and with PEG-3 [2] were 102% and 98.8%, respectively.

With `COc1ccc(-c2cc(C(=O)N3CCN(c4ncccn4)CC3)c3ccccc3n2)c(OC)c1`, the inhibition with PEG-3 [1] was found to be 70%; with PEG-3 [2], 47.8%.

As to `CCN1CCCC1CN(Cc1cc2ccc(C)cc2[nH]c1=O)C(=S)Nc1ccc(OC)cc1` (stereo not drawn), the results for the inhibition in the assay with PEG-3 [1] and in the assay with PEG-3 [2] were 102% and 99.5%, respectively.

As to `COCC(C)n1c(C)cc(C(=O)COC(=O)c2cccn2C)c1C` (stereo not drawn), the inhibition in the assay with PEG-3 [1] amounted to 75.2%; with PEG-3 [2], 83.3%.

Regarding `COc1ccc(NC(=O)Nc2nc(C(N)C3CCCCC3)cs2)cc1` (stereo not drawn), the inhibition stood at 101% in the assay with PEG-3 [1] and 99% with PEG-3 [2].

Consider `COc1ccc(CN(C)C(=O)C(Cc2ccccc2)NC(=O)c2ccccc2)cc1F` (stereo not drawn), for which the inhibition in the assay with PEG-3 [1] was 99.1%; with PEG-3 [2] it was 98.2%.

With `COc1cccc(CN(C)C(=O)c2cc(-c3cccs3)nc3ccccc23)c1`, the inhibition was determined as 84% with PEG-3 [1] and 101% with PEG-3 [2].

Take `CC(=O)c1cccc(-c2csc3ncnc(Sc4nnnn4C)c23)c1`: the inhibition with PEG-3 [1] came out at 99.4%; with PEG-3 [2] it was 100%.

Take `COc1ccc(/C=C/C(=O)c2ccc3c(c2)OCCO3)cc1[N+](=O)[O-]`: the values for the inhibition with PEG-3 [1] and in the assay with PEG-3 [2] were 97.9% and 99%, respectively.

For the compound `Cn1nnnc1Sc1ncnc2scc(-c3ccsc3)c12`, the inhibition with PEG-3 [1] and in the assay with PEG-3 [2] was 102% each time.

In the case of `CN1CCN(CCNC(=O)c2ccc3nc(-c4ccc(F)cc4)c(-c4ccc(F)cc4)nc3c2)CC1`, the inhibition amounted to 99.2% with PEG-3 [1] and 98.2% with PEG-3 [2].

For the compound `O=C(c1cc(-c2cccs2)nn1-c1ccccc1)N1CCN(S(=O)(=O)c2ccccc2)CC1`, the results for the inhibition with PEG-3 [1] and with PEG-3 [2] were -25.3% and 27.8%, respectively.

On to `Cc1nn(-c2ccccc2Cl)c(Cl)c1/C=N/Nc1nc2ccccc2s1`, for which the inhibition is 57.6% with PEG-3 [1] and 47.3% with PEG-3 [2].

Consider `O=C1/C(=C/c2ccccc2Cl)SC(=S)N1CCCC(=O)N(CCO)c1ccccc1`, for which the inhibition with PEG-3 [1] came to 99.7%; in the assay with PEG-3 [2], 102%.

Take `CN1CCC(N(C)S(=O)(=O)c2ccc(NC(=O)COc3ccc(Br)cc3Cl)cc2)CC1`: the inhibition with PEG-3 [1] was 99.8%; with PEG-3 [2], 101%.

For the compound `Cc1ccc(-c2nnc(N3CCN(c4ccccn4)CC3)c3ccccc23)cc1`, the inhibition came out at 98% with PEG-3 [1] and 101% with PEG-3 [2].

For the compound `COc1cc(CNC(C)(C)CO)cc(Br)c1OCc1ccc(Cl)cc1`, the values for the inhibition in the assay with PEG-3 [1] and with PEG-3 [2] were 99% and 98.9%, respectively.

Take `CN(CCOc1ccc(Cl)cc1)C(=O)c1cc(-c2ccco2)nc2ccccc12`: the inhibition in the assay with PEG-3 [1] is 99.6%; in the assay with PEG-3 [2], 96.2%.

On to `CC(=O)NC(c1ccc(C)cc1)c1cc(Cl)c2cccnc2c1O` (stereo not drawn), for which the inhibition with PEG-3 [1] was 88.1%; in the assay with PEG-3 [2], 89.7%.

Take `N#Cc1c(N)nc(SCc2ccncc2)c(C#N)c1-c1cccs1`: the inhibition with PEG-3 [1] is 94.6%; with PEG-3 [2], 99.2%.

With `Cc1cc2c(c(/C=C/C(=O)c3ccccc3)c1)OC1(C=C2)Oc2ccccc2C(=O)N1C` (stereo not drawn), the results for the inhibition in the assay with PEG-3 [1] and with PEG-3 [2] were 102% and 101%, respectively.

With `O=C(c1ccoc1)N1CCN(c2cc(-c3ccccc3)nc3cc(-c4ccccc4)nn23)CC1`, the inhibition with PEG-3 [1] worked out at 58.2%; with PEG-3 [2], 66%.

For `CCCC(=O)NC(c1cccc([N+](=O)[O-])c1)c1ccc2cccnc2c1O` (stereo not drawn), the inhibition with PEG-3 [1] was 75.7% [run 1, dose range 1, at 50 µM]; with PEG-3 [2], 98.9%.

For the compound `COc1ccc2c(c1)C=C([C@@H]1C[C@H]3CN(c4ccccc4)C(=O)[C@]34CCCN14)CO2`, the figures for the inhibition in the assay with PEG-3 [1] and in the assay with PEG-3 [2] were 65.2% and 74%, respectively.

As to `CCOc1ccc2[nH]c3c(NCCc4ccc(OC)c(OC)c4)ncnc3c2c1`, the inhibition with PEG-3 [1] is 99%; with PEG-3 [2], 100%.

`COc1ccc(-c2nc(NC(=O)c3n[nH]c(=O)c4ccccc34)sc2C)cc1`: the inhibition with PEG-3 [1] turned out to be 14%; with PEG-3 [2], 30.7%.
